# From paper PMC11006913
# Where a chain is given by its changes, count along the chain named.
# Columns and labels:
# Experiment in all cases: PBM; 200 nM protein, PBS
# Conditions in all cases: dsDNA, one strand shown
# PAX4 [1] = target: T1, PAX4 (Homo sapiens, UniProt O43316 9-242, R200K)
# T1 sequence: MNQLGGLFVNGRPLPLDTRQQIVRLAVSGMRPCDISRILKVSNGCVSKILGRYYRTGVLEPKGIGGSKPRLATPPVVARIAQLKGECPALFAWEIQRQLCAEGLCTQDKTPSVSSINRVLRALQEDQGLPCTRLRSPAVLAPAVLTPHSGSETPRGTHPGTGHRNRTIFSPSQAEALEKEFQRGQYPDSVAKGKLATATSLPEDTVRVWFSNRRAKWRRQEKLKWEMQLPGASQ
# PAX4 [2] = target: T2, PAX4 (Homo sapiens, UniProt O43316 9-242)
# T2 sequence: T1 sequence with K192R
# PAX4 [3] = target: T3, PAX4 (Homo sapiens, UniProt O43316 9-242, R200Q)
# T3 sequence: T1 sequence with K192Q
# PITX2 = PITX2 (Homo sapiens, UniProt Q99697 72-157)
# PAX4 [4] = target: T4, PAX4 (Homo sapiens, UniProt O43316 9-242, F177V)
# T4 sequence: T1 sequence with F169V, K192R
# PAX4 [5] = target: T5, PAX4 (Homo sapiens, UniProt O43316 9-242, F177Y)
# T5 sequence: T1 sequence with F169Y, K192R
# PAX4 [6] = target: T6, PAX4 (Homo sapiens, UniProt O43316 9-242, R227W)
# T6 sequence: T1 sequence with K192R, R219W
# ALX3 [7] = target: ALX3 (Homo sapiens, UniProt O95076 139-225, N203Q)
# HOXD13 [8] = target: HOXD13 (Homo sapiens, UniProt P35453 263-343, T313R)
# HOXD13 [9] = target: HOXD13 (Homo sapiens, UniProt P35453 263-343)
# HOXD13 [10] = target: HOXD13 (Homo sapiens, UniProt P35453 263-343, T313A)
# HOXC9 = HOXC9 (Homo sapiens, UniProt P31274 178-260, R222W)
# ALX3 [11] = target: ALX3 (Homo sapiens, UniProt O95076 139-225, N203S)
# HOXA2 [12] = target: HOXA2 (Homo sapiens, UniProt O43364 129-215, R185T)
# HOXA2 [13] = target: HOXA2 (Homo sapiens, UniProt O43364 129-215, R185K)
# HOXA2 [14] = target: HOXA2 (Homo sapiens, UniProt O43364 129-215, Y150S)
# HOXA2 [15] = target: HOXA2 (Homo sapiens, UniProt O43364 129-215)
# ALX3 [16] = target: ALX3 (Homo sapiens, UniProt O95076 139-225)
# ALX3 [17] = target: ALX3 (Homo sapiens, UniProt O95076 139-225, L168Q)
# ALX3 [18] = target: ALX3 (Homo sapiens, UniProt O95076 139-225, L168V)
# NKX2-6 [19] = target: T7, NKX2-6 (Homo sapiens, UniProt A6NCS4 118-204)
# T7 sequence: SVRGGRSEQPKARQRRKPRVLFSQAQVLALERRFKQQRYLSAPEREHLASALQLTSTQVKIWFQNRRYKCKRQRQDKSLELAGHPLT
# NKX2-6 [20] = target: T8, NKX2-6 (Homo sapiens, UniProt A6NCS4 118-204, F151L)
# T8 sequence: T7 sequence with F34L
# Sequence of ALX3 (Homo sapiens, UniProt O95076 139-225, N203Q) (O95076 139-225 N203Q): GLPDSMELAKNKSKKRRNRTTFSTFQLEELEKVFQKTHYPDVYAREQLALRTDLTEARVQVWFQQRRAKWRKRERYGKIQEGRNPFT
# Sequence of HOXD13 (Homo sapiens, UniProt P35453 263-343) (P35453 263-343): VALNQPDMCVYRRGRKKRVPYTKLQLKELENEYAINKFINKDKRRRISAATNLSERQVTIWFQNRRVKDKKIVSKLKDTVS
# Sequence of ALX3 (Homo sapiens, UniProt O95076 139-225, N203S) (O95076 139-225 N203S): as the sequence (O95076 139-225 N203Q) above, with Q65S counted along it
# Sequence of HOXD13 (Homo sapiens, UniProt P35453 263-343, T313R) (P35453 263-343 T313R): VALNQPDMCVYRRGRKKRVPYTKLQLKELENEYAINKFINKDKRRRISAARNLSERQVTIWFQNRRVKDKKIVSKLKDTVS
# Sequence of HOXD13 (Homo sapiens, UniProt P35453 263-343, T313A) (P35453 263-343 T313A): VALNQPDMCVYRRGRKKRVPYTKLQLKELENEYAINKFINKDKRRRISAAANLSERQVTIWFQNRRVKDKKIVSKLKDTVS
# Sequence of ALX3 (Homo sapiens, UniProt O95076 139-225, L168V) (O95076 139-225 L168V): as the sequence (O95076 139-225 N203Q) above, with L30V, Q65N counted along it
# Sequence of HOXA2 (Homo sapiens, UniProt O43364 129-215, R185T) (O43364 129-215 R185T): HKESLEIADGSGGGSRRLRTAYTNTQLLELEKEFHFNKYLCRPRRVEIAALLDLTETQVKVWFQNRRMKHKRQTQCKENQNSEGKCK
# Sequence of HOXA2 (Homo sapiens, UniProt O43364 129-215, Y150S) (O43364 129-215 Y150S): as the sequence (O43364 129-215 R185T) above, with Y22S, T57R counted along it
# Sequence of ALX3 (Homo sapiens, UniProt O95076 139-225, L168Q) (O95076 139-225 L168Q): as the sequence (O95076 139-225 N203Q) above, with L30Q, Q65N counted along it
# Sequence of ALX3 (Homo sapiens, UniProt O95076 139-225) (O95076 139-225): as the sequence (O95076 139-225 N203Q) above, with Q65N counted along it
# Sequence of HOXA2 (Homo sapiens, UniProt O43364 129-215) (O43364 129-215): as the sequence (O43364 129-215 R185T) above, with T57R counted along it
# Sequence of HOXA2 (Homo sapiens, UniProt O43364 129-215, R185K) (O43364 129-215 R185K): as the sequence (O43364 129-215 R185T) above, with T57K counted along it
# Sequence of HOXC9 (P31274 178-260 R222W): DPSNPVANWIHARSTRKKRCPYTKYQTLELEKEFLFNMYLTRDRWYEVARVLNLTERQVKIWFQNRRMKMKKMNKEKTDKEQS
sequence,measurement,setting,value
GCCCAGCC,binding signal,PAX4 [1],"9.23 upbm affinity estimate (log intensity, higher = more binding, comparable within an allelic series)"
same,binding signal,PAX4 [2],"9.33 upbm affinity estimate (log intensity, higher = more binding, comparable within an allelic series)"
same,binding signal,PAX4 [3],"9.24 upbm affinity estimate (log intensity, higher = more binding, comparable within an allelic series)"
same,binding signal,PITX2,"7.91 upbm affinity estimate (log intensity, higher = more binding, comparable within an allelic series)"
same,binding signal,PAX4 [4],"9.15 upbm affinity estimate (log intensity, higher = more binding, comparable within an allelic series)"
same,binding signal,PAX4 [5],"9.11 upbm affinity estimate (log intensity, higher = more binding, comparable within an allelic series)"
same,binding signal,PAX4 [6],"9.23 upbm affinity estimate (log intensity, higher = more binding, comparable within an allelic series)"
AAAATCAG,binding signal,PAX4 [1],"10.5 upbm affinity estimate (log intensity, higher = more binding, comparable within an allelic series)"
same,binding signal,PAX4 [2],"10.7 upbm affinity estimate (log intensity, higher = more binding, comparable within an allelic series)"
same,binding signal,PAX4 [3],"10.6 upbm affinity estimate (log intensity, higher = more binding, comparable within an allelic series)"
same,binding signal,PAX4 [4],"10.1 upbm affinity estimate (log intensity, higher = more binding, comparable within an allelic series)"
AATTTATA,binding signal,PAX4 [1],"11.2 upbm affinity estimate (log intensity, higher = more binding, comparable within an allelic series)"
same,binding signal,PAX4 [2],"11.4 upbm affinity estimate (log intensity, higher = more binding, comparable within an allelic series)"
same,binding signal,ALX3 [7],"8.61 upbm affinity estimate (log intensity, higher = more binding, comparable within an allelic series)"
same,binding signal,HOXD13 [8],"10.9 upbm affinity estimate (log intensity, higher = more binding, comparable within an allelic series)"
same,binding signal,PAX4 [3],"11.3 upbm affinity estimate (log intensity, higher = more binding, comparable within an allelic series)"
same,binding signal,HOXD13 [9],"11.7 upbm affinity estimate (log intensity, higher = more binding, comparable within an allelic series)"
same,binding signal,PAX4 [4],"10.6 upbm affinity estimate (log intensity, higher = more binding, comparable within an allelic series)"
same,binding signal,PAX4 [5],"10.8 upbm affinity estimate (log intensity, higher = more binding, comparable within an allelic series)"
same,binding signal,HOXD13 [10],"11.6 upbm affinity estimate (log intensity, higher = more binding, comparable within an allelic series)"
same,binding signal,HOXC9,"11.1 upbm affinity estimate (log intensity, higher = more binding, comparable within an allelic series)"
same,binding signal,PAX4 [6],"10.7 upbm affinity estimate (log intensity, higher = more binding, comparable within an allelic series)"
same,binding signal,ALX3 [11],"8.71 upbm affinity estimate (log intensity, higher = more binding, comparable within an allelic series)"
GCCCCACC,binding signal,PAX4 [1],"9.5 upbm affinity estimate (log intensity, higher = more binding, comparable within an allelic series)"
same,binding signal,PAX4 [2],"9.33 upbm affinity estimate (log intensity, higher = more binding, comparable within an allelic series)"
same,binding signal,HOXD13 [8],"9.66 upbm affinity estimate (log intensity, higher = more binding, comparable within an allelic series)"
same,binding signal,PAX4 [3],"9.38 upbm affinity estimate (log intensity, higher = more binding, comparable within an allelic series)"
same,binding signal,HOXD13 [9],"9.74 upbm affinity estimate (log intensity, higher = more binding, comparable within an allelic series)"
same,binding signal,PAX4 [4],"9.19 upbm affinity estimate (log intensity, higher = more binding, comparable within an allelic series)"
same,binding signal,PAX4 [5],"9.3 upbm affinity estimate (log intensity, higher = more binding, comparable within an allelic series)"
same,binding signal,HOXD13 [10],"9.8 upbm affinity estimate (log intensity, higher = more binding, comparable within an allelic series)"
same,binding signal,PAX4 [6],"9.4 upbm affinity estimate (log intensity, higher = more binding, comparable within an allelic series)"
CGGCGTCA,binding signal,PAX4 [1],"9.36 upbm affinity estimate (log intensity, higher = more binding, comparable within an allelic series)"
same,binding signal,PAX4 [2],"9.43 upbm affinity estimate (log intensity, higher = more binding, comparable within an allelic series)"
same,binding signal,HOXD13 [8],"9.54 upbm affinity estimate (log intensity, higher = more binding, comparable within an allelic series)"
same,binding signal,PAX4 [3],"9.37 upbm affinity estimate (log intensity, higher = more binding, comparable within an allelic series)"
same,binding signal,PITX2,"8.08 upbm affinity estimate (log intensity, higher = more binding, comparable within an allelic series)"
same,binding signal,HOXD13 [9],"9.49 upbm affinity estimate (log intensity, higher = more binding, comparable within an allelic series)"
same,binding signal,PAX4 [4],"9.21 upbm affinity estimate (log intensity, higher = more binding, comparable within an allelic series)"
same,binding signal,PAX4 [5],"9.24 upbm affinity estimate (log intensity, higher = more binding, comparable within an allelic series)"
same,binding signal,HOXD13 [10],"9.61 upbm affinity estimate (log intensity, higher = more binding, comparable within an allelic series)"
same,binding signal,PAX4 [6],"9.35 upbm affinity estimate (log intensity, higher = more binding, comparable within an allelic series)"
TGAATTAA,binding signal,PAX4 [1],"11.8 upbm affinity estimate (log intensity, higher = more binding, comparable within an allelic series)"
same,binding signal,PAX4 [2],"12.3 upbm affinity estimate (log intensity, higher = more binding, comparable within an allelic series)"
same,binding signal,HOXA2 [12],"11.1 upbm affinity estimate (log intensity, higher = more binding, comparable within an allelic series)"
same,binding signal,PAX4 [3],"11.9 upbm affinity estimate (log intensity, higher = more binding, comparable within an allelic series)"
same,binding signal,PITX2,"11.2 upbm affinity estimate (log intensity, higher = more binding, comparable within an allelic series)"
same,binding signal,HOXA2 [13],"12.5 upbm affinity estimate (log intensity, higher = more binding, comparable within an allelic series)"
same,binding signal,PAX4 [4],"10.6 upbm affinity estimate (log intensity, higher = more binding, comparable within an allelic series)"
same,binding signal,PAX4 [5],"11.1 upbm affinity estimate (log intensity, higher = more binding, comparable within an allelic series)"
same,binding signal,HOXA2 [14],"10.8 upbm affinity estimate (log intensity, higher = more binding, comparable within an allelic series)"
same,binding signal,HOXA2 [15],"11.1 upbm affinity estimate (log intensity, higher = more binding, comparable within an allelic series)"
CCAGGGGG,binding signal,PAX4 [1],"9.05 upbm affinity estimate (log intensity, higher = more binding, comparable within an allelic series)"
same,binding signal,PAX4 [2],"9.19 upbm affinity estimate (log intensity, higher = more binding, comparable within an allelic series)"
same,binding signal,ALX3 [7],"7.64 upbm affinity estimate (log intensity, higher = more binding, comparable within an allelic series)"
same,binding signal,PAX4 [3],"9.12 upbm affinity estimate (log intensity, higher = more binding, comparable within an allelic series)"
same,binding signal,PAX4 [4],"9.04 upbm affinity estimate (log intensity, higher = more binding, comparable within an allelic series)"
same,binding signal,ALX3 [16],"7.54 upbm affinity estimate (log intensity, higher = more binding, comparable within an allelic series)"
same,binding signal,PAX4 [5],"9.08 upbm affinity estimate (log intensity, higher = more binding, comparable within an allelic series)"
same,binding signal,ALX3 [17],"7.58 upbm affinity estimate (log intensity, higher = more binding, comparable within an allelic series)"
same,binding signal,ALX3 [18],"7.54 upbm affinity estimate (log intensity, higher = more binding, comparable within an allelic series)"
same,binding signal,PAX4 [6],"9.06 upbm affinity estimate (log intensity, higher = more binding, comparable within an allelic series)"
same,binding signal,ALX3 [11],"7.57 upbm affinity estimate (log intensity, higher = more binding, comparable within an allelic series)"
CGACAGCG,binding signal,PAX4 [1],"9.45 upbm affinity estimate (log intensity, higher = more binding, comparable within an allelic series)"
same,binding signal,PAX4 [2],"9.39 upbm affinity estimate (log intensity, higher = more binding, comparable within an allelic series)"
same,binding signal,NKX2-6 [19],"9.49 upbm affinity estimate (log intensity, higher = more binding, comparable within an allelic series)"
same,binding signal,PAX4 [3],"9.48 upbm affinity estimate (log intensity, higher = more binding, comparable within an allelic series)"
same,binding signal,PAX4 [4],"9.36 upbm affinity estimate (log intensity, higher = more binding, comparable within an allelic series)"
same,binding signal,PAX4 [5],"9.33 upbm affinity estimate (log intensity, higher = more binding, comparable within an allelic series)"
same,binding signal,NKX2-6 [20],"9.32 upbm affinity estimate (log intensity, higher = more binding, comparable within an allelic series)"
same,binding signal,PAX4 [6],"9.44 upbm affinity estimate (log intensity, higher = more binding, comparable within an allelic series)"
GCCTGTCC,binding signal,PAX4 [1],"9.34 upbm affinity estimate (log intensity, higher = more binding, comparable within an allelic series)"
same,binding signal,PAX4 [2],"9.22 upbm affinity estimate (log intensity, higher = more binding, comparable within an allelic series)"
same,binding signal,HOXA2 [12],"7.41 upbm affinity estimate (log intensity, higher = more binding, comparable within an allelic series)"
same,binding signal,ALX3 [7],"7.8 upbm affinity estimate (log intensity, higher = more binding, comparable within an allelic series)"
same,binding signal,NKX2-6 [19],"9.8 upbm affinity estimate (log intensity, higher = more binding, comparable within an allelic series)"
same,binding signal,PAX4 [3],"9.44 upbm affinity estimate (log intensity, higher = more binding, comparable within an allelic series)"
same,binding signal,HOXA2 [13],"10.4 upbm affinity estimate (log intensity, higher = more binding, comparable within an allelic series)"
same,binding signal,PAX4 [4],"9.3 upbm affinity estimate (log intensity, higher = more binding, comparable within an allelic series)"
same,binding signal,ALX3 [16],"7.73 upbm affinity estimate (log intensity, higher = more binding, comparable within an allelic series)"
same,binding signal,PAX4 [5],"9.34 upbm affinity estimate (log intensity, higher = more binding, comparable within an allelic series)"
same,binding signal,ALX3 [17],"7.77 upbm affinity estimate (log intensity, higher = more binding, comparable within an allelic series)"
same,binding signal,NKX2-6 [20],"9.38 upbm affinity estimate (log intensity, higher = more binding, comparable within an allelic series)"
same,binding signal,ALX3 [18],"7.73 upbm affinity estimate (log intensity, higher = more binding, comparable within an allelic series)"
same,binding signal,PAX4 [6],"9.36 upbm affinity estimate (log intensity, higher = more binding, comparable within an allelic series)"
same,binding signal,HOXA2 [14],"10.4 upbm affinity estimate (log intensity, higher = more binding, comparable within an allelic series)"
same,binding signal,ALX3 [11],"7.78 upbm affinity estimate (log intensity, higher = more binding, comparable within an allelic series)"
same,binding signal,HOXA2 [15],"7.48 upbm affinity estimate (log intensity, higher = more binding, comparable within an allelic series)"
ATTATTTC,binding signal,PAX4 [1],"10.8 upbm affinity estimate (log intensity, higher = more binding, comparable within an allelic series)"
same,binding signal,PAX4 [2],"11.1 upbm affinity estimate (log intensity, higher = more binding, comparable within an allelic series)"
same,binding signal,PAX4 [3],"10.9 upbm affinity estimate (log intensity, higher = more binding, comparable within an allelic series)"
same,binding signal,PAX4 [4],"10.4 upbm affinity estimate (log intensity, higher = more binding, comparable within an allelic series)"
CTAATAAC,binding signal,PAX4 [1],"11.1 upbm affinity estimate (log intensity, higher = more binding, comparable within an allelic series)"
same,binding signal,PAX4 [2],"11.3 upbm affinity estimate (log intensity, higher = more binding, comparable within an allelic series)"
same,binding signal,PAX4 [3],"11.1 upbm affinity estimate (log intensity, higher = more binding, comparable within an allelic series)"
same,binding signal,PAX4 [4],"10.4 upbm affinity estimate (log intensity, higher = more binding, comparable within an allelic series)"
